Compound activity: PubChem BioAssay, The Scripps Research Institute Molecular Screening Center
TEAD-YAP block – TEAD-YAP interaction inhibition. HEK-TIYL cells, TEAD-Gal4/YAP UAS-luciferase luminescence. inhibition, % at 9.12 µM. 640,000 tested, 1.4% active; in the data active = inhibition above about 32%
MITF inh – blocks human microphthalmia-associated transcription factor; O75030; AlphaScreen MITF homodimerization, bead proximity signal; inhibition, % at 2.6 µM; 650,000 tested, 0.91% active; AID 1259374; in the data active = inhibition above about 50%
GPR151 ag – activators of human GPR151. activation, % at 11.2 µM. Q8TDV0. PathHunter beta-arrestin GPR151 cells, luminescence. 650,000 tested, 1% active; in the data active = activation above about 4.9%
Target sequence (Q8TDV0 whole entry, looked up): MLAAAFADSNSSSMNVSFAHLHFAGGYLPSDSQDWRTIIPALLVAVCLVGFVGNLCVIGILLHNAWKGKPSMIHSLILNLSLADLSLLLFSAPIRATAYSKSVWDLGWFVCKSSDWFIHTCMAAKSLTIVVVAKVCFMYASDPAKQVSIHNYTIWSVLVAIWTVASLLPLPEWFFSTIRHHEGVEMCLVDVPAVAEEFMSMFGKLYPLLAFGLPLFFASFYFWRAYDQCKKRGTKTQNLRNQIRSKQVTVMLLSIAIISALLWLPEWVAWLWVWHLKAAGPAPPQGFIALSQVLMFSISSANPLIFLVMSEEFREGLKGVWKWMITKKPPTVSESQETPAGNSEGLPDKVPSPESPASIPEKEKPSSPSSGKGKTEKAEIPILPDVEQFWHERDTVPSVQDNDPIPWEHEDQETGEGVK
FBW7 act – activators of human E3 ligase FBW7; 650,000 tested, 0.13% active; AID 1259310; AlphaScreen FBW7–phospho-cyclin E peptide binding, activator screen; normalized activity (activation), % at 26.1 µM; Q969H0; in the data active = normalized activity above about 1.9%;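 note: purified mutant Fbw7 with reduced substrate affinity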
GPR151 confirm – human GPR151 activation, confirmation screen; shares compounds with GPR151 ag; GPR151 PathHunter beta-arrestin cells, luminescence, 90 min; % of EA-reagent control over plate median; activation, % at 11.2 µM; 6,700 tested, under 10 active; AID 1508609;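 active = mean percent activation across replicates above the confirmation screen cutoff of 4.91%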
GPR119 ag – counter-screen for GPR151 activators: effect on human GPR119 | shares compounds with GPR151 ag | GPR119 PathHunter beta-arrestin cells, luminescence, 90 min; 0 = compound-well median, 100 = enzyme-acceptor control | activation, % at 11.2 µM | 6,700 tested, 0.3% active | AID 1508611;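 active = mean percent activation in the counterscreen above 29.09%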;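 note: counterscreen on off-target GPR119 to flag nonselective hits from the GPR151 activator screen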
Large screens that a line does not name were inactive (follow-up assays come after a bar, where shown); ! = a repeat was not active. Most compounds without a hit are left out; they make up all but 3.5% or so of the library.

CCCCNC(=O)/C(=C/c1ccco1)NC(=O)c1ccc(I)cc1	none
COC(=O)c1ccc(OCC(O)CN2CCN(c3ccccc3OC)CC2)cc1 (centres undefined)	GPR151 ag 11 | GPR151 confirm inactive | GPR119 ag inactive
O=C(O)COc1coc(CN2CCN(c3cccc(Cl)c3)CC2)cc1=O	none
Cc1cc(C(C)(C)C)ccc1OCCOCCN1CCN(C)CC1	none
CC1(C)CC(=O)C(C(NC(=O)c2ccccc2)(C(F)(F)F)C(F)(F)F)=C(O)C1	none
COc1cc(C(=O)Nc2ccc(O)cc2C)cc(OC)c1OC	none
COCCn1ccc2c(OCC(=O)Nc3ccc(C)cc3)cccc2c1=O	none
COc1ccc(NC(=O)CCC(=O)Oc2ccc(C)cc2)cc1	GPR151 ag 16 | GPR151 confirm inactive | GPR119 ag inactive
CCOC(=O)c1c(NC(=O)CSc2nnc(CNC(=O)c3ccccc3F)n2-c2ccc([N+](=O)[O-])cc2)sc2c1CCCCC2	none
CCOc1ccccc1CNc1sc2c(c1C(=O)Nc1ccc(OC)cc1)CCC2	none
CC(=O)c1c(C(C)=O)c(C)n(-c2ccc(C)c(C)c2)c1C	none
O=C(c1csc(-n2cccc2)n1)N1CCn2c1nc1ccccc12	none
O=C1CCCN1CCCNc1nc(NCCN2CCOCC2)nc2c1ncn2-c1ccsc1	none
Cc1cnc(-c2ccc(C(N)=O)cc2)nc1NCCN1CCOCC1	GPR151 ag 5.5 | GPR151 confirm inactive | GPR119 ag inactive
CC(=O)NCc1ccc(-c2csc(N)n2)cc1	none
CCOc1cc(OCC)c(C=O)cc1Br	GPR151 ag 6.3 | GPR151 confirm inactive | GPR119 ag inactive
CC12CCC(C(=O)Nc3ccc(F)c(F)c3)(CC1=O)C2(C)C (centres undefined)	GPR151 ag 8.8 | GPR151 confirm inactive | GPR119 ag inactive
COc1ccc(-n2cc(-c3cc4ccccc4oc3=O)[nH]c2=S)cc1	none
COc1ccc2cc(/C=N/Nc3ccccn3)c(Cl)nc2c1	GPR151 ag 12.5 | GPR151 confirm inactive | GPR119 ag inactive
COc1ccccc1NC(=O)Cn1c(=O)n(Cc2ccccc2)c(=O)c2cccnc21	GPR151 ag 5.2 | GPR151 confirm inactive | GPR119 ag inactive
CCCCOC(=O)C1=C(C)N(C)C(=O)NC1c1ccccc1Cl (centres undefined)	GPR151 ag 7.2 | GPR151 confirm inactive | GPR119 ag inactive
Cc1ccc(SC2CC(=O)N(c3ccc(F)cc3F)C2=O)cc1 (centres undefined)	GPR151 ag 9.8 | GPR151 confirm inactive | GPR119 ag inactive
COc1ccc(CCNC(=O)c2cccc(Nc3nc4ccccc4n3C)n2)cc1	GPR151 ag 7.8 | GPR151 confirm inactive | GPR119 ag inactive
CCc1ccc(NC(=O)CSC2=Nc3ccccc3C3=NC(Cc4c[nH]c5ccccc45)C(=O)N23)cc1 (centres undefined)	none
O=S(=O)(NCc1cccs1)c1ccc(-c2ccc(S(=O)(=O)NCc3cccs3)cc2)cc1	none
O=c1cc(-c2cccs2)oc2ccc(O)cc12	none
C[C@@H]1CC[C@H]2C(=O)O[C@@H](COc3ccc(C(C)(C)C)cc3)CN2[C@H]1c1ccc(Br)cc1	GPR151 ag 5.3 (no result: TEAD-YAP block) | GPR151 confirm inactive | GPR119 ag inactive
Cc1ccc(-c2c(N3CCCCC3)c(=O)c2=O)cc1	GPR151 ag 6.8 | GPR151 confirm inactive | GPR119 ag inactive
COc1ccccc1/C=N/N=C1/NC(=O)C(CC(=O)Nc2cccc(C(C)=O)c2)S1 (centres undefined)	GPR151 ag 12 | GPR151 confirm inactive | GPR119 ag inactive
CC1(C2CCN(Cc3nc(-c4ccccc4)cs3)CC2)NC(=O)NC1=O (centres undefined)	GPR151 ag 5.6 | GPR151 confirm inactive | GPR119 ag inactive
Fc1ccc2nc(Nc3nc(-c4ccncc4)cs3)sc2c1	none
CC(=O)c1cccc(NC(=O)c2cnn3c(C(F)(F)F)cc(-c4ccco4)nc23)c1	GPR151 ag 5.1 | GPR151 confirm inactive | GPR119 ag inactive
C[C@]1(Cn2ccnn2)[C@H](C(=O)O)N2C(=O)C[C@H]2S1(=O)=O	GPR151 ag 10.1! | GPR151 confirm inactive | GPR119 ag inactive
CSc1ccc(C2Nc3ccccc3NC3=C2C(=O)CC(c2ccccc2)C3)cc1 (centres undefined)	none
Cc1ccc(N(CC(=O)Nc2cccc(F)c2)S(C)(=O)=O)cc1Cl	none
CCOc1cc(Br)c(/C=C/C(=O)O)cc1OC	GPR151 ag 5.3 | GPR151 confirm inactive | GPR119 ag inactive
